Source: article PMC4336329 (PLoS ONE, 2015)
In all, about 310,000 compounds went through this assay and about 14,000 (4.5%) showed an effect of 50% or more. Effects have a minus sign here. Many of the other results were omitted from the sample, so strong results are more common in it than they were.

Molecular target: human ether-à-go-go-related gene (hERG) potassium channel (human, UniProt Q12809)
Test: primary screen, population patch clamp on CHO cells stably expressing hERG; higher = less effect of the substance
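Further: peak tail current of the secondary pulse compared with the same well before compound.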

Sequence of human ether-à-go-go-related gene (hERG) potassium channel (Q12809 whole entry, looked up): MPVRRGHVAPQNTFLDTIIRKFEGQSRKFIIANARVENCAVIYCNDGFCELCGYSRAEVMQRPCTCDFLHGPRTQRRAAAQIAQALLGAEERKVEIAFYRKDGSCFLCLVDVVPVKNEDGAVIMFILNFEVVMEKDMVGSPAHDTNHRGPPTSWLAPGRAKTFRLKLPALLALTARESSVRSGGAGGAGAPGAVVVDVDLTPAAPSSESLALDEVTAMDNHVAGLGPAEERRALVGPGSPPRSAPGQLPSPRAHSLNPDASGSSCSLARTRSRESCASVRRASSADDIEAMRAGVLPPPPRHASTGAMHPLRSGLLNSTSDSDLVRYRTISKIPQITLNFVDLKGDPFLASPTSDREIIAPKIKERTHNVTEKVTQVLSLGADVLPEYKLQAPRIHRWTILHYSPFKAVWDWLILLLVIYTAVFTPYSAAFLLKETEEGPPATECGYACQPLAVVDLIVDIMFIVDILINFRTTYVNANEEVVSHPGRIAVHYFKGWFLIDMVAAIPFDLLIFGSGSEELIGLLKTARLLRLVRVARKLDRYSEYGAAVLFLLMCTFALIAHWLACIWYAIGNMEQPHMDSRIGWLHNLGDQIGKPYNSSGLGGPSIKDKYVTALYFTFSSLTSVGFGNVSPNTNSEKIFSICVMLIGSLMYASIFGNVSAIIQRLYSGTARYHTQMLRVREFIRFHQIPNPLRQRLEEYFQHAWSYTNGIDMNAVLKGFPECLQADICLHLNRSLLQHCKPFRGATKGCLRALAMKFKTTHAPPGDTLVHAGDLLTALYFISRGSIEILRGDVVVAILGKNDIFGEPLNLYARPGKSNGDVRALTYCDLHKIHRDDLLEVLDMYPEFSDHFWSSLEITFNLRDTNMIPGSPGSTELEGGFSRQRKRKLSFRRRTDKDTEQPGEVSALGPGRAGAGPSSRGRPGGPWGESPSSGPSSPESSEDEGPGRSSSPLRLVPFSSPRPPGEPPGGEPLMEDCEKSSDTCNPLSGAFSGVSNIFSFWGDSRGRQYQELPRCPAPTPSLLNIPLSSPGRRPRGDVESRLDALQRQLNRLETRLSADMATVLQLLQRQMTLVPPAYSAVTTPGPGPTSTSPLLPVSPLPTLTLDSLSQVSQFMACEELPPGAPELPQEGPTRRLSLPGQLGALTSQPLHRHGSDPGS

Structure (SMILES) | hERG current change (%, negative = inhibition) at 10uM
O=C(NCc1ccccc1)[C@]1(C(F)(F)F)C[C@H](CCc2ccccc2)CCCO1 | 3.84%
COc1ccccc1CN(C)C(=O)c1ccccc1Sc1ccccc1C#N | -25%
Cc1c(C(=O)NC2CCOC2)oc2c(F)cccc12 (stereo not drawn) | 30.1%
Clc1ccc(OCCNCCc2ccccc2)cc1.O=C(O)C(=O)O | -73.7%
O=C(NC1CCCN(Cc2ccc(Cl)cc2)C1)c1c(F)cccc1F (stereo not drawn) | -15.7%
CC1CC(C)CN(C(=S)Nc2ccc(SC(F)F)cc2)C1 (stereo not drawn) | -51.8%
O=C(NCc1ccccc1)/C(=C\c1ccc([N+](=O)[O-])cc1)NC(=O)c1ccco1 | -60.9%
O=C1CCCN1c1ccc(S(=O)(=O)N2CCN(c3ccccc3)CC2)cc1 | 16.3%
Cc1ccc(C)c(OCCC(=O)NNC(=O)Cn2nc(C)cc2C)c1 | 21.8%
COc1cc(C)c(Br)cc1S(=O)(=O)NCCCN1CCOCC1 | 9.66%
C/C(N)=C(/C#N)C(=O)CSc1nc2ccccc2c(=O)n1CCCOC(C)C | -21.2%
COc1ccc(OC)c(S(=O)(=O)N2CCC(C(=O)NCc3ccccc3)CC2)c1 | -9.9%
O=C(CSc1n[nH]c(=O)n1-c1ccc2c(c1)OCCO2)Nc1ccccc1 | 13%
CCOc1ccccc1CNC(=O)C1CCCN(c2nnc(C)c3c(C)n(-c4ccccc4)nc23)C1 (stereo not drawn) | 4.08%
CCCCNc1c2c(nc3c(-c4ccccc4)c(C)nn13)CCC2 | -3.59%
COc1cc(/C=N/N2CCCCC2)cc([N+](=O)[O-])c1O | 20.8%
CC(C)C(=O)Nc1sc2c(c1C(N)=O)CCN(Cc1ccccc1)C2.Cl | -108%
CC1C(=O)CC(c2ccc([N+](=O)[O-])cc2)NC1c1ccc([N+](=O)[O-])cc1.Cl (stereo not drawn) | -69.7%
CCCc1c(C(=O)N/N=C/c2ccccc2C(F)(F)F)nnn1-c1nonc1N | 11.8%
Cc1ccc(NC(=O)COc2coc(CN3CCN(c4ccccc4)CC3)cc2=O)cc1 | 1.7%
COc1cccc(C2=CC(=O)C[C@H](c3ccc(F)cc3)C2)c1 | -14.9%
C/C(=N\NC(=O)c1ccc(Br)cc1)c1cccnc1 | 5.22%
Cc1cc(C)nc(NC(=O)CSc2ccccn2)n1 | 1.08%
CCN1CCN(c2nc(Nc3cccc(OC)c3)nc(N)c2[N+](=O)[O-])CC1 | -73.3%

Structure (SMILES) | hERG current change (%, negative = inhibition) at 10uM
CCCCC(=O)Nc1ccc(C(=O)N2CCN(C)CC2)cc1 | 6.41%
COc1cc(/C=C(\C#N)C(=O)Nc2ccccc2F)ccc1OCCN1CCOCC1 | -64.6%
CCOc1ccc(N2C(=O)c3ccc(C(=O)OCC(=O)N(CC)C4CCS(=O)(=O)C4)cc3C2=O)cc1 (stereo not drawn) | -22.3%
Clc1ccc(Nc2ccc(-n3ccnc3)nn2)cc1Cl | -9.9%
COCCNC(=O)CN1C2CCC1CC(O)(c1cccnc1)C2 (stereo not drawn) | 0.682%
CC(Nc1nc(-c2ccccc2)nc2ccccc12)c1ccccc1 (stereo not drawn) | 3.47%
CCC(=NCc1ccccc1)C1=C(O)C(C(=O)OC)C(C)(C)CC1=O (stereo not drawn) | -17%
Cc1ccc(C(=O)N2CCN=C2SCc2ccc([N+](=O)[O-])cc2)cc1C | 2.84%
CCCC1=NN(C(=O)Cc2ccc(OC)c(OC)c2)C(O)(C(F)(F)F)C1 (stereo not drawn) | 0.733%
O=c1nc2ccccc2c2n1CC(CN1CCN(c3cccc(Cl)c3)CC1)N2 (stereo not drawn) | -63.3%
Cc1ccc(NC(=O)CSc2nc3ccccc3c(=O)n2CCCN2CCCCC2)cc1Cl | -73.7%
COc1ccc(-n2nc(C(=O)NCC(=O)NCCCN3CCN(C)CC3)c3ccccc3c2=O)cc1OC | 18.9%
OC(CNCCc1ccc(C(F)(F)F)cc1)COc1ccc2ccccc2c1 (stereo not drawn) | -46.5%
CCn1c(=O)c2sccc2n(Cc2ccc(C)cc2)c1=O | 26%
CCc1nc(SCC(=O)N2CCC(C)CC2)c2c(=O)n(C)c(=O)n(C)c2n1 | -11.6%
CC(C)c1ccc(OCC(=O)Nc2ccccc2C(=O)N2CCOCC2)cc1 | -18.9%
Cc1ccc(N2C(=O)CC(N3CCc4ccccc43)C2=O)cc1Cl (stereo not drawn) | 15.6%
Cc1ccc(C(=O)NCCN2C3=NC[C@H](C)N3C[C@H]2Cc2ccc(O)cc2)cc1Br | -8.85%
Cc1cccc(C(=O)NCC(c2ccc(F)cc2)N2CCOCC2)c1 (stereo not drawn) | -2.49%
O=C(OCC(=O)N1CCN(c2ccccc2)CC1)c1cc(Br)ccc1Cl | -25.3%
COC(=O)c1cccc(Oc2cccc(Cl)n2)c1 | 14.7%
O=C(C(Cc1ccccc1)n1cccc1)N1CCN(C2CCCCC2)CC1 (stereo not drawn) | -56.6%
OC(C#CCN1CCCC1)(c1ccccc1)c1ccccc1 | -28.8%
O=C(CSc1ccc(Cl)cc1)N/N=C/c1ccc([N+](=O)[O-])o1 | -12.5%

Structure (SMILES) | hERG current change (%, negative = inhibition) at 10uM
CNC(C)Cc1ccccc1Sc1ccc(O)cc1.Cl (stereo not drawn) | -66.7%
Cc1cc(C)c(NC(=O)C2CCCN2CCOC(=O)c2ccccc2)c(C)c1.Cl (stereo not drawn) | -26%
O=C(NC(=S)NCCc1ccccc1)c1ccco1 | 10.2%
CCn1cc(C(=O)NCCc2ccccc2)c(=O)c2cc(S(=O)(=O)N3CCCC3)ccc21 | 1.7%
CC(C)C(C(=O)Nc1sc2c(c1C#N)CCCCC2)N1C(=O)c2ccccc2C1=O (stereo not drawn) | 4.7%
O=C(CNC(=O)c1cccc(OC(F)F)c1)OCc1cc(=O)n2cc(Br)ccc2n1 | -55.2%
Cc1cc(C)c2c(SC(C)C)nc(N)nc2n1 | -4.12%
CC(=O)c1cccc(NC(=O)c2ccc3c(c2)C(=O)N(Cc2cccnc2)C3=O)c1 | -9.85%
COc1cc(OC)cc(-c2n[nH]c(=S)n2-c2ccc3c(c2)OCO3)c1 | 15.4%
O=C(Nc1cccc(Cl)c1)Nc1nnc(-c2ccccc2)o1 | 3.18%
O=C(c1ccc(CS(=O)(=O)c2ccc(Br)cc2)o1)N1CCN(c2ccc(F)cc2)CC1 | 6.91%
CCc1nc2cc(Cl)c(Cl)cc2[nH]1 | 2.59%
COC(=O)C(Cc1ccccc1)NC(=O)c1ccc(C)cc1 (stereo not drawn) | 5.08%
N=c1c(C(=O)NCCc2ccccc2)cc2c(=O)n3ccccc3nc2n1CC1CCCO1 (stereo not drawn) | -90.7%
CCn1cc(C(=O)NCc2ccco2)c2cc(OC)c(OC)cc2c1=O | -20.9%
Cc1cccc(C2c3[nH]c4ccccc4c3CCN2C(=O)Cc2n[nH]c(C)n2)n1 (stereo not drawn) | 5.57%
COC(=O)c1ccc(C(=O)N(CCN(C)C)c2nc3c(Cl)cccc3s2)cc1.Cl | -54.9%
Cc1ccc2cc(CN(CCN(C)C)C(=O)Nc3ccc(Cl)cc3)c(=O)[nH]c2c1 | -70.5%
O=C(O)c1cc(N2C(=O)C3CC=CCC3C2=O)ccc1NCc1cccnc1 (stereo not drawn) | 15%
CCOc1ccc(S(=O)(=O)N2CCCC(C(=O)N3CCN(c4ccccc4)CC3)C2)cc1 (stereo not drawn) | -56.3%
C=C(C)C(C)(C#CCN1CCCC1)OC(C)=O (stereo not drawn) | -6.48%
OCCOc1ccc(C2=NCCO2)cc1 | -23.3%
C(=N\Nc1nc(N2CCCC2)nc(N2CCCC2)n1)/c1cccnc1 | 6.33%
COC(=O)C1=C(C(=O)OC)[C@@H]2N(C)c3ccc(OC)cc3[C@@]23C[C@@H](C(=O)OC)N(C(=O)c2cccs2)C3=N1 | -68.3%

Structure (SMILES) | hERG current change (%, negative = inhibition) at 10uM
COc1ccccc1/C=C/C(=O)NCC(=O)N/N=C(/C)c1ccco1 | 7.74%
Cc1cccc(NC(=O)CN2CCCCCC2)c1 | 7.69%
CC1CCCCN1C(=O)c1ccc(S(=O)(=O)N2CCCCC2C)cc1 (stereo not drawn) | -9.35%
O=C(COc1ccccc1)N1CCN(c2ncnc3c2cnn3-c2ccccc2)CC1 | -73.6%
O=C(OCCN1CCN(C2=NS(=O)(=O)c3ccccc32)CC1)c1cccc(Br)c1 | -68.6%
COc1ccc(-c2c(C#N)c(C)nc3c2C(=O)c2ccccc2-3)cc1 | -3.8%
Cc1cccn2c(=O)c3cc(C(=O)NC4CCCCCC4)sc3nc12 | 9.51%
CCc1ccccc1NC(=S)NC1CC2CCC(C1)N2Cc1ccc(F)cc1 (stereo not drawn) | -42%
C(=N\Nc1nc(N2CCCC2)nc(N2CCCC2)n1)/c1ccncc1 | 2.85%
CCN(CC)C(=O)Nc1ccc(C(=O)OC)cc1 | -1.77%
Cc1cccn2c(=O)c3cc(C(=O)NC4CCCCC4)c(=N)n(Cc4ccccc4)c3nc12 | -74.6%
O=S(=O)(Nc1ccc2c(c1)OCCO2)c1c(F)cccc1F | 3.4%
COc1cc(NS(=O)(=O)c2cc3c(cc2C)NC(=O)CO3)cc(OC)c1 | -62.2%
O=C1C2C3c4ccccc4C(c4ccccc43)[C@@H]2C(=O)N1c1ccccn1 (stereo partly drawn) | 5.6%
Cc1nc(N=C(N)N)nc2ccccc12 | 23.6%
O=C(Cn1ncc2c1-c1ccccc1OC2)N1CCN(Cc2ccc3c(c2)OCO3)CC1 | -61.3%
CC1C(=O)N2CCCc3cc(NC(=O)C4CCCCC4)cc1c32 (stereo not drawn) | 4.17%
COc1ccc(S(N)(=O)=O)cc1C(=O)NCC(C)(C)N1CCCCC1 | -15.2%
COc1ccc(CCCc2nnc(SCC(=O)Nc3ccc(OC)cc3)o2)cc1 | 17.7%
COc1ccc(/C=C/C(=O)OC(C)CN2CCCCC2)cc1.Cl (stereo not drawn) | -26.2%
Cc1cccc(C)c1NC(=O)N1CCCC1C(=O)Nc1ccc(-n2cnnn2)cc1 (stereo not drawn) | -35.8%
